According to ChEMBL document CHEMBL3433997, “St. Jude Leishmania screening dataset” (2016):

Key:
Type in all cases: functional
[1] = biological target: Solute carrier family 2, facilitated glucose transporter member 1 (Homo sapiens) (UniProt P11166); experiment: ST_JUDE_LEISH: Cytotoxicity at 2uM final concentration against transgenic Leishmania Mexicana promastigotes LmGLUT1 that are glucose transport deficient and complemented with the human glucose transporter GLUT1. Activity is measured by DNA content using SYBR green in vitro
[2] = biological target: Hexose transporter 1 (Plasmodium falciparum) (UniProt O97467); experiment: ST_JUDE_LEISH: Cytotoxicity at 2uM final concentration against transgenic Leishmania Mexicana promastigotes LmPfHT that are glucose transport deficient and complemented with the Plasmodium falciparum hexose transporter. Activity is measured by DNA content using SYBR green in vitro
[3] = biological target: Glucose transporter (Leishmania mexicana) (UniProt O61059); experiment: ST_JUDE_LEISH: Cytotoxicity at 2uM final concentration against transgenic Leishmania Mexicana promastigotes LmGT2 that are glucose transport deficient and complemented with the L. Mexicana glucose transporter 2. Activity is measured by DNA content using SYBR green in vitro

Sequence of Solute carrier family 2, facilitated glucose transporter member 1 (Homo sapiens) (P11166 whole entry): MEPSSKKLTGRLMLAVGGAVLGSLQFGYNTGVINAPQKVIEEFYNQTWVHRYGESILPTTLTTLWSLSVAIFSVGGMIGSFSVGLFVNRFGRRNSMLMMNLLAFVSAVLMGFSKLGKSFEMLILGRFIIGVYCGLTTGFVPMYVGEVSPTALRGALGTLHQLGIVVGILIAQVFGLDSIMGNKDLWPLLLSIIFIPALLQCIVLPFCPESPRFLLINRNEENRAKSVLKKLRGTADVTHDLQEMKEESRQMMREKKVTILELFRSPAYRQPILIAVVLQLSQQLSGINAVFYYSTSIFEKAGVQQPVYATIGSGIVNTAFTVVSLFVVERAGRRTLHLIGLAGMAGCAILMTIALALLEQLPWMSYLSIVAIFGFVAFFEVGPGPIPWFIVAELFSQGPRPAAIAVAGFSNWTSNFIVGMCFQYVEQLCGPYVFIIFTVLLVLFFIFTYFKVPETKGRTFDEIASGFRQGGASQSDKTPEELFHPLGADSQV

SMILES | inhibition [1] [%] | inhibition [2] [%] | inhibition [3] [%]
CN(C)CCOc1cc(NC(=O)Nc2ccc(-c3ccccc3)cc2Cl)ccc1I | 1.19 | 0.57 | -2.09
COc1cc(Cc2cnc(N)nc2N)cc(OCCCS(=O)(=O)O)c1OC | 4.25 | 2.33 | 3.36
O=C(c1ccc([N+](=O)[O-])o1)N1CCC(c2cn(Cc3cccc(F)c3)c3ccccc23)CC1 | 50.1 | 50.9 | 10.2
c1ccc(C(c2cccs2)N2CCN(Cc3ccc(OCCCN4CCCCC4)cc3)CC2)cc1 (stereo unspecified) | 7.65 | 6.22 | 5.51
CC(c1cccc(Nc2nccc(-c3c(-c4cccc(NC(=O)c5c(F)cccc5F)c4)nn4ccccc34)n2)c1)S(C)(=O)=O (stereo unspecified) | 3.25 | 2.14 | -0.68
COc1ccc2nccc([C@@H](O)CN3CCC(NS(=O)(=O)c4cc(Br)c(Br)s4)CC3)c2c1 | 3.72 | 2.36 | 1.8
Cn1ccc(C(=O)Nc2ccc3c(c2)CN(Cc2ccc(N4CCCC4)o2)CCC3)n1 | 28.5 | 54.6 | -0.65
COc1ccc2nccc([C@@H](O)CN3CCC(NC(=O)/C=C/c4cc(F)cc(NC(C)=O)c4)CC3)c2c1 | 5.61 | 2.3 | -3.44
Cc1nc(C)c(-c2ccc(-c3ccc(F)cc3)cc2)c(O)c1Cl | 1.77 | 2.48 | 0.55
CCCNS(=O)(=O)c1ccc(NC(=O)C(C)Oc2ccc([N+](=O)[O-])cc2)cc1 (stereo unspecified) | 0.31 | 0.29 | -4.88
CC(C)C[C@H]1C(=O)N[C@H](C2Cc3ccccc3C2)C(=O)N1[C@@H](C(=O)Nc1ccccc1OCc1ccccc1)c1ccc(F)cc1F | 0.86 | -0.17 | -0.16
O=C(NCCN1CCC(c2ncc(-c3ccccc3)o2)CC1)c1ccc(NC(=O)c2ccc(Cl)cc2)cc1 | 0.84 | 2.19 | 1.19
O=C1Nc2cccc3c2C1(CCCN1CCC(c2c[nH]c4cc(C(F)(F)F)ccc24)CC1)CCC3 (stereo unspecified) | -0.49 | -2.03 | -0.71
O=C(NCCN1CCCC1)c1cccc(-c2ccc(-c3nc4ccccc4[nH]3)s2)c1 | 3.42 | 1.36 | 4.63
Cc1cccc2nc(-c3ccc(-c4ccc(CN5CCC(CO)CC5)cc4)s3)[nH]c12 | 3.72 | 2.43 | 0.87
CC1(C)NC(N)=NC(=N)N1OCCCOc1ccc([N+](=O)[O-])cc1 | 0.81 | 0.61 | 0.11

SMILES | inhibition [1] [%] | inhibition [2] [%] | inhibition [3] [%]
CCCC(CC)n1ccc2c3c(N)nc(N)nc3ccc21 (stereo unspecified) | 70.5 | 76.3 | 57.8
CCc1c[nH]c2c(N3CCCCC3=O)cc(C(=O)N[C@@H](Cc3ccccc3)[C@H](O)CNCc3cccc(OC)c3)cc12 | -0.8 | -2.31 | 0.87
CC(C)(C)c1ccc(/C=C/C(=O)NCCCCCN2CCC(c3c[nH]c4ccccc34)CC2)cc1 | 4.78 | 4.13 | -1.25
CCCCCCNC(=O)C(N)CCCC(N)C(=O)NCCCCCC (stereo unspecified) | 6.05 | 5.65 | 5.23
O=C(NC1CCN(CC2(c3ccccc3F)CCCC2)CC1)c1cc[nH]n1 | 4.33 | 1.54 | 1.89
O=c1cc(N2CCNCC2)c(Cl)nn1Cc1ccc(NS(=O)(=O)c2ccc(Oc3ccccc3)cc2)cc1 | 1.25 | 3.7 | 1.23
Fc1ccc2[nH]c(-c3ccc(-c4ccc(CN5CCN(CCN6CCOCC6)CC5)cc4)s3)nc2c1 | 6.46 | 2.96 | 1.83
COc1ccc2c(CCNc3nc(SC)ncc3C(=O)NCCc3ccc(F)cc3)c[nH]c2c1 | 2.09 | 0.58 | 1.11
CC1(C)N=C(N)N=C(N)N1OCc1cccc2c1ccc1ccccc12 | 0.96 | 2.76 | 0.32
O=C1Nc2cccc3c2C1(CCCCN1CCC(c2c(-c4ccc(F)cc4)[nH]c4ccccc24)CC1)CCC3 (stereo unspecified) | 5.51 | 5.23 | 6.27
CCN(CC)c1nc(-c2ccccc2)cc(-c2ccccc2)c1C#N | 1.31 | 1.62 | -0.21
Cc1ccc(NC(=O)Nc2ccc(Cl)c(C(F)(F)F)c2)cc1-c1ccc(C(=O)Nc2ccncc2)cc1 | 3.55 | 2.27 | 3.98
CC(C)(C)c1ccc(NC(=O)c2ccc(CN3CCCN(Cc4ccc(F)cc4)CC3)cc2)cc1 | 2.24 | -1.93 | 1.74
NCC1CCCN1Cc1cccc(-c2ccc(-c3nc4cc(C(F)(F)F)ccc4[nH]3)cc2)c1 (stereo unspecified) | 0.06 | 0.65 | -0.43
CC(C)(C)c1ccc(CNC(=O)c2ccc(-c3nc4cc(C(C)(C)C)ccc4[nH]3)cc2)cc1 | 4.41 | 4.23 | 1.77
Oc1ccc(CCNc2nc(NCc3ccccc3-c3ccccc3)nc(N3CCCNCC3)n2)cc1 | 0.19 | 2.05 | 0.48
